The text below walks through data of PubChem BioAssay AID588689 (Southern Research Specialized Biocontainment Screening …, 2011).

One may read the inhibition as the drop in the measured response relative to a control, in per cent.

In all, about 340,000 compounds went through this assay and about 1,000 (0.29%) were called active. Cut-off read from the data, not from the text of the source: inconclusive = inhibition above about 29% without an active follow-up result; inactive = below that. The list is a sample of the results. Entries with a potency or affinity are not part of this list.

The target of this experiment is Genome polyprotein (Dengue virus type 2 (strain 16681-PDK53)) (UniProt P29991). In words: Dengue-2 NS5 methyltransferase inhibitors, primary screen, biochemical, confirmation dose response (AID 588689). The note with it: Dengue-2 NS5 methyltransferase capping enzyme assay, at 25 µM, stronger effect = higher value.
[1] abbreviates: measured here: pilot screen replicate inhibition.

For the compound `CC(C)C(NS(=O)(=O)c1cccc(C(F)(F)F)c1)C(=O)N1CCc2ccccc2C1` (configuration not stated), the inhibition is -4.98% (inactive).
As for `CCn1c(SCC(=O)NNC(=O)c2ccc(C)cc2)nnc1C(C)C`, the inhibition is 7.12% (inactive).
On the same count and under the same terms, next, `Nc1ccc(N2CCOCC2)c2nonc12`: 45.2% (inactive).
Still for that read-out and setting: next, `Nc1ccc(N2CCCCC2)cc1N1CCCCC1`: 25.7% (inactive); `O=C1C2CCCN2C(=S)N1c1ccccc1` (configuration not stated): -3.27% (inactive); `COc1ccccc1-c1cc(N)n[nH]1`: 2.4% (inactive).
On the same count and under the same terms, next, `Cc1ccc(/C=C2\C(=O)NC(=O)N2C)o1`: 23.3% (inactive); `COc1cccc(N2C(=O)/C(=C\c3cccs3)NC2=S)c1`: -5.28% (inactive).
`COc1ccc(NC(C)C(=O)N/N=C/c2ccc([N+](=O)[O-])s2)cc1` (configuration not stated): the inhibition was -5.18% (inactive).
With `CC1=CN2C(=N)/C(=C/c3ccc([N+](=O)[O-])o3)C(=O)N=C2S1`, the inhibition was -58.2% (inactive).
Still for that read-out and setting: under `Cc1cc(C)cc(N=Cc2ccc([N+](=O)[O-])s2)c1` stands 4.37% (inactive).
On the same count and under the same terms, under `COc1cccc(NCc2ccc([N+](=O)[O-])s2)c1` stands -8.01% (inactive).
The same measure, in the same setting: next, `COc1ccc(N2C(=O)NC(=O)C2=O)cc1`: -2.2% (inactive); `CC1CC(C)CN(C(=O)/C=C/c2ccc([N+](=O)[O-])s2)C1` (configuration not stated): -5.44% (inactive); `Cc1cc(-c2ccc(S(=O)(=O)NCc3ccc(F)cc3)cc2)on1`: -4.39% (inactive).
For the compound `O=C(Cc1ccc(Br)cc1)N/N=C/c1cccnc1`, the inhibition was 1.95% (inactive).
On the same count and under the same terms, under `CCOC(=O)Cc1csc(SC(C)C(=O)Nc2ccc(NC(C)=O)cc2)n1` (configuration not stated) stands -3.63% (inactive); under `Cc1ccc(/C=C/C2=NN(Cc3ccccc3Cl)C(=O)CC2)cc1`, -2.71% (inactive); under `O=C(CCC1CCCC1)NCCS(=O)(=O)N1CCN(c2ccccc2)CC1`, -5.17% (inactive).
The same measure, in the same setting: next, `Cc1c(C(=O)OCC(=O)N2CC(=O)Nc3ccccc32)oc2ccc(Br)cc12`: -0.83% (inactive); `Cc1cccc(NC(=O)C(=O)NCC2CCCN2S(=O)(=O)c2cccs2)c1` (configuration not stated): 6.86% (inactive).
Still for that read-out and setting: under `Cc1onc(-c2ccccc2)c1C(=O)OCC(=O)c1ccc[nH]1` stands -1.1% (inactive); under `COC(=O)NC1CSCC1OC(=O)CN1C(=O)c2ccccc2C1=O` (configuration not stated), 1.83% (inactive).
`NS(=O)(=O)c1ccc(NC(=O)COc2ccc(S(=O)(=O)N3CCCC3)cc2)cc1`: the inhibition was -0.81% (inactive).
The same measure, in the same setting: under `O=C1N/C(=C/c2ccc(Br)s2)C(=O)N1c1ccccc1` stands -5.43% (inactive).
Same read-out and setting: next, `O=C1NC(=O)N(c2ccccc2)C1=O`: 0% (inactive); `Cc1ccc(-n2nnnc2CS(=O)(=O)c2ccccc2)c(C)c1`: -5.86% (inactive); `C=CCc1ccccc1OCC(=O)OCCNC(=O)c1cccnc1`: 3.9% (inactive).
On the same count and under the same terms, next, `Cc1ccc(NCc2ccccc2)cc1`: -5.19% (inactive); `CSc1ccc(CNc2ccc(C)cc2)cc1`: 2.76% (inactive).
As for `COc1ccc(OC)c(N=c2oc3c(OC)cccc3cc2C(=O)NCc2ccco2)c1`, the inhibition is -9.6% (inactive). Besides, the inhibition under setting [1] is -5.77%.
In the case of `COc1ccccc1N=c1oc2c(OC)cccc2cc1C(=O)NCc1ccco1`, the inhibition is 12.3% (inactive). The inhibition under setting [1] amounted to 6.37%.
In the case of `O=c1oc2ccccc2c(O)c1C=Nc1cccnc1`, the inhibition is -5.19% (inactive).
The same measure, in the same setting: under `CC(=O)Nc1ccc(Nc2cc(N(C)C)c3nonc3c2[N+](=O)[O-])cc1` stands -5.29% (inactive); under `Nc1cc(Nc2ccccc2)c2nonc2c1[N+](=O)[O-]`, -1.31% (inactive); under `CN(C)c1cc(Nc2cccc(O)c2)c([N+](=O)[O-])c2nonc12`, 6.85% (inactive).
The same measure, in the same setting: next, `O=[N+]([O-])c1c(Nc2ccc(O)cc2)cc(N2CCOCC2)c2nonc12`: 9.17% (inactive); `CC(=O)Nc1ccc(Nc2cc(N3CCOCC3)c3nonc3c2[N+](=O)[O-])cc1`: -6.25% (inactive).
As to `CN(C)c1cc(Nc2ccc(O)cc2)c([N+](=O)[O-])c2nonc12`, the inhibition is -10.7% (inactive).
Same read-out and setting: under `COc1cccc(Nc2cc(N3CCOCC3)c3nonc3c2[N+](=O)[O-])c1` stands 2.01% (inactive); under `O=[N+]([O-])c1ccc(Nc2ccccn2)c([N+](=O)[O-])c1`, -9.54% (inactive); under `Cc1ccc(-c2cc(C(=O)N3CCOCC3)c3cc(C)ccc3n2)cc1`, -1.58% (inactive).
On the same count and under the same terms, next, `O=C1CS/C(=C\S(=O)(=O)c2ccc(Cl)cc2)N1`: -10.6% (inactive); `CCC(=O)N1c2ccccc2-c2nnc(SC)nc2OC1c1ccc(N(C)C)cc1` (configuration not stated): -7.25% (inactive).
With `Cc1cnn(C(=O)c2cc(-c3ccccn3)nc3ccc(Cl)cc23)c1`, the inhibition was 8.88% (inactive).
Still for that read-out and setting: next, `CCOC(=O)NC1(C(F)(F)F)NC(=O)N(C2CCCCC2)C1=O` (configuration not stated): -2.12% (inactive); `COc1ccc(CCNC(=O)CSc2nc(=O)n3cc(C)ccc3n2)cc1OC`: 3.6% (inactive).
On the same count and under the same terms, next, `CCCCn1c(SCC(=O)NNC(=O)c2ccccc2)n[nH]c1=O`: 3.69% (inactive); `Cc1nnc(SCC(=O)Nc2nc3ccccc3s2)n(N)c1=O`: -2.58% (inactive); `O=C(O)c1ccc(Nc2ccc3nonc3c2[N+](=O)[O-])cc1`: -2.31% (inactive).
The same measure, in the same setting: next, `O=C(O)c1ccc(Nc2ccc([N+](=O)[O-])c3nonc23)cc1`: -1.54% (inactive); `CCNc1cc(Nc2c(C)n(C)n(-c3ccccc3)c2=O)c([N+](=O)[O-])c2nonc12`: 6.99% (inactive).
For `O=C(O)c1cccc(Nc2ccc3nonc3c2[N+](=O)[O-])c1`, the inhibition was 1.54% (inactive).
Turning to `O=[N+]([O-])c1c(Nc2ccccc2O)ccc2nonc12`, the inhibition is 6.25% (inactive).
On the same count and under the same terms, next, `O=C(O)c1cccc(Nc2ccc([N+](=O)[O-])c3nonc23)c1`: 1.29% (inactive).
On the same count and under the same terms, under `Cc1c(Nc2cc(N3CCCCCC3)c3nonc3c2[N+](=O)[O-])c(=O)n(-c2ccccc2)n1C` stands -6.93% (inactive); under `O=[N+]([O-])c1c(Nc2ccccc2O)cc(N2CCOCC2)c2nonc12`, 6.36% (inactive).
Same read-out and setting: under `O=C(COC(=O)/C=C/c1cccc(Br)c1)NCc1cccs1` stands -4.41% (inactive).
In the case of `COCCCNC(=O)Cn1cnc(C(=O)Nc2ccc(C)c(C)c2)n1`, the inhibition was -3.97% (inactive). Besides, under setting [1], the inhibition came to 0.615%.
Turning to `COc1cccc(Nc2nc(N)nc(-c3oc4ccccc4c3C)n2)c1`, the inhibition was -4.01% (inactive).
As for `Cc1ccc(NS(=O)(=O)c2ccc(OCC(=O)NCC3CCCO3)cc2)cc1` (configuration not stated), the inhibition is 2.96% (inactive).
On to `O=S(=O)(Nc1ccc2c(c1)nc1n2CCOC1)c1ccc(Cl)cc1`, for which the inhibition is -6.15% (inactive).
Still for that read-out and setting: next, `COc1cccc(/C=N/N2CCOCC2)c1O`: -2.67% (inactive); `COc1ccc(O)c(/C=N/N2CCOCC2)c1`: -4.77% (inactive).
The same measure, in the same setting: next, `COc1ccc(C=C2NC(=O)NC2=O)cc1O`: 5.71% (inactive); `COc1ccc(NC(=S)N(CCC(C)C)C(C)c2ccncc2)cc1` (configuration not stated): 0.57% (inactive).
Still for that read-out and setting: next, `CCOC(=O)c1ccc(OCc2nc(-c3cccs3)no2)cc1`: -0.7% (inactive); `CN(C)S(=O)(=O)c1cccc(NC(=O)CO/N=C(\N)c2ccccc2)c1`: 2.16% (inactive); `CN(C)S(=O)(=O)c1cccc(-c2nn(-c3ccccc3)cc2/C=C2\SC(=S)NC2=O)c1`: -16% (inactive).
Turning to `COc1ccc(-c2nn(-c3ccccc3)cc2/C=C2/SC(=S)N(CCC(=O)O)C2=O)cc1`, the inhibition is 11.8% (inactive).
The same measure, in the same setting: next, `CC1CCN(C2=NC(=O)/C(=C/c3cn(-c4ccccc4)nc3-c3cccc(S(=O)(=O)N(C)C)c3)S2)CC1`: -0.56% (inactive); `CCN1C(=O)/C(=C\c2cn(-c3ccccc3)nc2-c2cccnc2)SC1=S`: 2.99% (inactive); `CCC(=O)Nc1ccc2c(c1)ncn2C`: -8.57% (inactive).
Still for that read-out and setting: next, `CCC(=O)Nc1ccc2ccccc2c1`: -7.67% (inactive); `O=c1[nH]nc(-c2ccc(F)cc2)cc1Cc1ccccc1`: -7.66% (inactive); `COc1ccc(NC(=O)/C(C#N)=C\c2ccc(OCc3ccc(C(=O)O)cc3)c(OC)c2)cc1`: -8.98% (inactive).
As to `N#C/C(=C\c1ccccc1OCc1ccc(C(=O)O)cc1)C(=O)Nc1ccc(O)cc1`, the inhibition is 27% (inactive).
For `O=C(NCCCN1CCOCC1)c1ccc(S(=O)(=O)Nc2ccccc2)cc1`, the inhibition is -4.34% (inactive).
Still for that read-out and setting: under `Cc1ccc(NC(=O)Nc2cc(C)on2)cc1` stands -0.74% (inactive); under `CCNc1nc(SC(C(C)=O)C(C)=O)nc(N(C)C)n1`, -1.07% (inactive).
The same measure, in the same setting: next, `COc1ccc([N+](=O)[O-])cc1NCC(=O)Nc1cccc(S(=O)(=O)N2CCCC2)c1`: -0.72% (inactive); `O=C1C(c2ccncc2)=C(O)c2ccccc21`: 2.03% (inactive).
The same measure, in the same setting: under `O=C1C(c2c(O)[nH]c3ccccc23)=Nc2ccccc21` stands -46.9% (inactive); under `Clc1ccc(-c2nsc(N3CCOCC3)n2)c(Cl)c1`, -8.96% (inactive).
For `Cc1cc(C)c(NC(=O)CNC(=O)COC(=O)/C=C/c2cccs2)c(C)c1`, the inhibition is -7.3% (inactive).
Still for that read-out and setting: under `CCc1nnc(NS(=O)(=O)c2ccc(NC(=S)NC(=O)/C=C/c3ccc(OC)cc3)cc2)s1` stands -1.6% (inactive); under `CCc1nnc(NS(=O)(=O)c2ccc(NC(=O)/C=C/c3ccc(F)cc3)cc2)s1`, 3.59% (inactive); under `CCc1nnc(NS(=O)(=O)c2ccc(NC(=S)NC(=O)/C=C/c3ccc([N+](=O)[O-])cc3)cc2)s1`, 9.83% (inactive).
Same read-out and setting: next, `CCc1nnc(NS(=O)(=O)c2ccc(NC(=S)NC(=O)/C=C/c3ccccc3)cc2)s1`: 8.99% (inactive); `CC(C)NC1(C#N)CCN(Cc2ccccc2)CC1`: 0% (inactive); `CCOc1ccc(Nc2nc(C)cc(C)c2C#N)cc1`: 0% (inactive).
With `COC(=O)c1sc(N)c(C(=O)OC)c1COC(=O)CNS(=O)(=O)c1cccc(C#N)c1`, the inhibition was -1.45% (inactive).
The same measure, in the same setting: next, `COC(=O)c1cc(C)c(C)cc1NC1OC(CO)C(O)C1O` (configuration not stated): -9.68% (inactive); `C[C@H](CO)N1C[C@H](C)[C@@H](CN(C)C(=O)c2cnccn2)Oc2cc(C#CCC3CCCC3)ccc2S1(=O)=O`: -16.2% (inactive).
